Data taken from PubChem BioAssay (Tox21).
Results filed as inconclusive are left out. Entries that show only a call come without a potency. Calls of active or inactive are those of the source. The call rests on the fitted dose curve; in most records, active means well fitted curve in the direction sought with a large enough effect in the repeat runs; inconclusive means weak or mixed curves; inactive means no such curve, though single readings can be large; an effect the other way counts as inactive or inconclusive.

Experiments:
[1] = A CellTox Green Cytotoxicity Assay to monitor cytotoxicity in HEK293 cells - 32 hour (AID 1224881); further: nearly all actives have a fitted effect of over 40% in size; further: potency means the concentration at half of the fitted maximal effect
Method in brief: (§1)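 Fluorescence intensity, read at 0, 8, 16, 24, 32 and 40 h of compound treatment, reflected dye binding to DNA of dead HEK293 cells; compounds (23 nL, DMSO) were added 5 h after plating cells with reagent.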

[2] = A CellTox Green Cytotoxicity Assay to monitor cytotoxicity in HepG2 cells - 0 hour (AID 1224882); further: nearly all actives have a fitted effect of over 35% in size
Method in brief: (§2)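 Using 1536-well format, dye-containing HepG2 suspension was seeded, allowed 5 h at 37 C/5% CO2, dosed by pintool with compounds, positive and negative controls, and imaged for fluorescence across 40 h.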

[3] = A CellTox Green Cytotoxicity Assay to monitor cytotoxicity in HepG2 cells - 32 hour (AID 1224883); further: nearly all actives have a fitted effect of over 50% in size; further: potency means the concentration at half of the fitted maximal effect
Method in brief: as §2

[4] = A CellTox Green Cytotoxicity Assay to monitor cytotoxicity in HEK293 cells - 8 hour (AID 1224884); further: nearly all actives have a fitted effect of over 35% in size
Method in brief: as §1

[5] = qHTS RealTime-Glo MT Cell Viability Assay in HepG2 cells - 16 hour (AID 1224885); further: nearly all actives have a fitted effect of over 50% in size; further: potency means the concentration at half of the fitted maximal effect
Method in brief: (§3)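 HepG2 cells were seeded at 600 cells/well together with NanoLuc luciferase and a cell-permeant prosubstrate, preincubated 5 h at 37 C/5% CO2, then pin-dosed with compounds in DMSO. Nonlytic luminescence from viable cells was read at each time point.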

[6] = A CellTox Green Cytotoxicity Assay to monitor cytotoxicity in HEK293 cells - 16 hour (AID 1224888); further: nearly all actives have a fitted effect of over 35% in size; further: potency means the concentration at half of the fitted maximal effect
Method in brief: as §1

[7] = qHTS RealTime-Glo MT Cell Viability Assay in HepG2 cells - 0 hour (AID 1224889); further: nearly all actives have a fitted effect of over 50% in size; further: potency means the concentration at half of the fitted maximal effect
Method in brief: as §3

[8] = A CellTox Green Cytotoxicity Assay to monitor cytotoxicity in HepG2 cells - 8 hour (AID 1224890); further: nearly all actives have a fitted effect of over 45% in size
Method in brief: as §2

[9] = qHTS RealTime-Glo MT Cell Viability Assay in HEK293 cells - 24 hour (AID 1224886); further: nearly all actives have a fitted effect of over 50% in size; further: potency means the concentration at half of the fitted maximal effect
Method in brief: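 HEK293 cells were seeded at 600 cells/well together with NanoLuc luciferase and cell-permeant prosubstrate, preincubated 5 h at 37 C/5% CO2, then given compound in DMSO by pintool. Luminescence from viable-cell prosubstrate reduction was read repeatedly over 40 h.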

[10] = qHTS RealTime-Glo MT Cell Viability Assay in HEK293 cells - 8 hour (AID 1224887); further: nearly all actives have a fitted effect of over 50% in size; further: potency means the concentration at half of the fitted maximal effect
Method in brief: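 Viable HEK293 cells reduce a cell-permeant prosubstrate; the product diffuses out and is consumed by NanoLuc in the medium to give light. Compounds went in after a 5 h incubation and plates were read over the treatment course.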

Row | Compound | Potency [1] | Potency [2] | Potency [3] | Potency [4] | Potency [5] | Potency [6] | Potency [7] | Potency [8] | Potency [9] | Potency [10]
1 | O=C(C(=O)c1ccco1)c1ccco1 | inactive | inactive | inactive | inactive | inactive | inactive | inactive | inactive |  | 
2 | NC(=O)c1ccccc1[N+](=O)[O-] | 1.78 µM (active) | inactive | inactive | inactive | inactive |  | inactive | inactive | inactive | inactive
3 | O=C(c1ccccc1)c1ccc(O)cc1 | inactive | inactive | inactive |  | inactive | inactive | inactive | inactive | inactive | inactive
4 | CCCCCCCC(=O)OCCCCCC | inactive | inactive | inactive | inactive | inactive | inactive | inactive | inactive | 3.89 µM (active) | 
5 | Cc1ccc(N(CC2=NCCN2)c2cccc(O)c2)cc1 | inactive | inactive | inactive |  | inactive | inactive | inactive | inactive | inactive | inactive
6 | COc1cc(NCc2ccc3nc(N)nc(N)c3c2C)cc(OC)c1OC | inactive | inactive | inactive | inactive | inactive | inactive | inactive | inactive |  | 
7 | CNS(=O)(=O)c1cc(C(=O)N2CCC(CCN3C4CCC3CC(n3c(C)nc5ccccc53)C4)(c3cccc(F)c3)CC2)c(Cl)cc1F (stereo not drawn) | inactive | inactive | inactive | inactive |  | inactive |  | inactive | 4.36 µM (active) | 3.89 µM (active)
8 | CCN(CC)C(=O)N1CCN(C)CC1 | inactive | inactive | inactive |  | inactive | inactive | inactive |  | inactive | inactive
9 | CC(CO)(CO)C(=O)O | inactive | inactive | inactive |  | inactive | inactive | inactive | inactive | inactive | inactive
10 | Nc1ccc(F)cc1 | inactive | inactive | inactive | inactive | inactive |  | inactive | inactive | inactive | inactive
11 | CCCc1nc2c(C)cc(-c3nc4ccccc4n3C)cc2n1Cc1ccc(-c2ccccc2C(=O)O)cc1 | inactive | inactive | inactive | inactive | inactive | inactive |  | inactive |  | 
12 | CCOC(=O)c1c(N)sc2c1CCN(Cc1ccccc1)C2 | inactive | inactive | inactive | inactive | inactive | inactive | inactive | inactive | 19 µM (active) | 
13 | Cc1cc(CCCOc2c(C)cc(-c3noc(C(F)(F)F)n3)cc2C)on1 | inactive | inactive | inactive | inactive | inactive | inactive | inactive | inactive |  | 
14 | COc1ccc(N)c([N+](=O)[O-])c1 | inactive | inactive | inactive |  | inactive | inactive | inactive | inactive | inactive | inactive
15 | Cc1cn([C@H]2C[C@H](F)[C@@H](CO)O2)c(=O)[nH]c1=O | inactive | inactive | inactive |  | inactive | inactive | inactive |  | inactive | inactive
16 | Nc1nc2ccc(OC(F)(F)F)cc2s1 | inactive | inactive | inactive | inactive | inactive | inactive | inactive | inactive |  | inactive
17 | CCC1CCC(CCC(=O)O)C1 (stereo not drawn) | inactive | inactive | inactive |  | inactive | inactive | inactive | inactive | inactive | inactive
18 | CCOC(=O)N1CCC(Nc2ccc(Cl)cc2N)CC1 | inactive | inactive | inactive | inactive | inactive | inactive | inactive | inactive |  | inactive
19 | COc1ccc(-c2cc(=S)ss2)cc1 | inactive | inactive | inactive | inactive | inactive | inactive | inactive | inactive | inactive | 
20 | O=C(NS(=O)(=O)/C=C/c1ccccc1)c1ccc(F)cc1Cl | inactive | inactive | 54.9 µM (active) |  | inactive | inactive | 19.5 µM (active) | inactive | inactive | inactive
21 | CC(C)c1ccc(C#N)cc1 | inactive | inactive | inactive |  | inactive | inactive | inactive |  | 17.4 µM (active) | inactive
22 | CC(C)OC(=O)c1ccccc1C(=O)OC(C)C | inactive | inactive | inactive | inactive | inactive | inactive | inactive |  | inactive | 
23 | CC(C(=O)O)c1ccc(C(=O)c2cccs2)cc1 (stereo not drawn) | inactive | inactive | inactive |  | inactive | inactive | inactive | inactive | inactive | inactive
24 | CN(C)CC/C=C1\c2ccccc2Sc2ccc(Cl)cc21 | 26.8 µM (active) | inactive | 21.3 µM (active) |  | 23.9 µM (active) |  |  |  | 23.9 µM (active) | 
25 | CNCc1ccc(NC(=O)c2c[nH]c3c2C(=O)CCC3)cc1 | inactive | inactive | inactive | inactive | inactive | inactive | inactive | inactive |  | 

Row | Compound | Potency [1] | Potency [2] | Potency [3] | Potency [4] | Potency [5] | Potency [6] | Potency [7] | Potency [8] | Potency [9] | Potency [10]
26 | O=C(/C=C/c1ccc([N+](=O)[O-])cc1)c1ccccc1 | 17.4 µM (active) | inactive | 21.9 µM (active) | inactive | inactive | inactive | inactive | inactive | 31 µM (active) | 
27 | CC(=O)OCCC(C)CC(C)(C)C (stereo not drawn) | inactive | inactive | inactive |  | inactive | inactive | inactive | inactive | inactive | inactive
28 | c1ccc(CNc2ncnc3c2ncn3C2CCCCO2)cc1 (stereo not drawn) | inactive | inactive | inactive | inactive | inactive | inactive | inactive | inactive |  | 
29 | CC(=O)OCC(=O)[C@@]1(OC(C)=O)[C@@H](C)C[C@H]2[C@@H]3C[C@H](F)C4=CC(=O)C=C[C@]4(C)[C@@]3(F)[C@@H](O)C[C@@]21C | inactive | inactive | inactive | inactive | inactive | inactive |  | inactive | inactive | inactive
30 | Cc1ccc2nc(N)[nH]c(=O)c2c1Sc1ccncc1 | inactive | inactive | inactive | inactive |  | inactive | inactive | inactive | inactive | inactive
31 | COc1cc(S(=O)(=O)Nc2ccccc2)c(OC)cc1N | inactive | inactive | inactive | inactive |  | inactive | inactive | inactive | inactive | inactive
32 | COC(=O)C1=C(C)NC(C)=C(C(=O)OC(C)(C)CN(C)CCC(c2ccccc2)c2ccccc2)C1c1cccc([N+](=O)[O-])c1 (stereo not drawn) | inactive | inactive | inactive | inactive |  | inactive | inactive | inactive | inactive | inactive
33 | CC(C)C(O)C(C)(C)CO (stereo not drawn) | inactive | inactive | inactive | inactive | inactive | inactive | inactive | inactive | 0.801 µM (active) | 
34 | COc1ccc(-c2cc(C(F)F)nn2-c2ccc(S(N)(=O)=O)cc2)cc1F | inactive | inactive | inactive | inactive | inactive | inactive | inactive | inactive |  | inactive
35 | CC1CCC(C(C)CS)CC1S (stereo not drawn) | 49 µM (active) | inactive | inactive |  | inactive | 49 µM (active) | inactive | inactive | inactive | inactive
36 | Nc1ccn([C@H]2CS[C@@H](CO)O2)c(=O)n1 |  | inactive | inactive | inactive | inactive | inactive | inactive | inactive | inactive | inactive
37 | CCCCC[C@H](O)/C=C/[C@H]1[C@H](O)CC(=O)[C@@H]1C/C=C\CCCC(=O)O |  | inactive | inactive | inactive | inactive | inactive | inactive |  | inactive | inactive
38 | Cc1cccc(C)c1NC(=O)c1cc(S(N)(=O)=O)c(Cl)cc1O |  | inactive | inactive | inactive | inactive | inactive | inactive | inactive | inactive | inactive
39 | CCOc1ncc(F)c(=O)[nH]1 |  | inactive | inactive | inactive | inactive | inactive | inactive | inactive | inactive | inactive
40 | O=[N+]([O-])C1(Br)COCOC1 | 54.9 µM (active) | inactive | 49 µM (active) |  | 49 µM (active) |  | inactive |  | 38.9 µM (active) | 49 µM (active)
41 | COC(=O)c1sccc1S(N)(=O)=O | inactive | inactive |  | inactive | inactive | inactive | inactive | inactive | inactive | inactive
42 | CC1CCCC(=O)C1=O (stereo not drawn) | inactive | inactive |  | inactive | inactive | inactive | inactive | inactive | inactive | inactive
43 | COc1ccc(C(=O)NCc2ccc(OCCN(C)C)cc2)cc1OC |  | inactive | inactive | inactive | inactive | inactive | inactive | inactive | inactive | inactive
44 | CCN(Cc1cccc(S(=O)(=O)O)c1)c1ccc(C(=C2C=CC(=[N+](CC)Cc3cccc(S(=O)(=O)O)c3)C=C2)c2ccccc2S(=O)(=O)[O-])cc1 |  | inactive | inactive | inactive | inactive | inactive | inactive | inactive | inactive | inactive
45 | COc1cc(C(C)=O)ccc1OCCCN1CCC(c2noc3cc(F)ccc23)CC1 | inactive | inactive |  | inactive | inactive | inactive | inactive | inactive | 9.52 µM (active) | 9.52 µM (active)
46 | Oc1cccc2[nH]ccc12 | inactive | inactive | inactive |  | inactive | inactive | inactive | inactive | inactive | inactive
47 | CCC(CO)(CO)[N+](=O)[O-] | inactive | inactive |  | inactive | inactive | inactive | inactive | inactive | inactive | inactive
48 | O=C(Oc1ccccc1)c1ccc2ccccc2c1O | inactive | inactive |  | inactive | inactive | inactive | inactive | inactive |  | 
49 | CC(=O)C(C)=O | inactive | inactive |  | inactive | inactive | inactive | inactive | inactive | inactive | inactive
50 | COC(=O)Nc1nc2ccc(C(=O)C3CC3)cc2[nH]1 | inactive | inactive | 0.952 µM (active) |  | inactive | inactive | inactive | inactive |  | inactive
